The source of these data is PubChem BioAssay AID1508622 (National Center for Advancing Translational Sciences (NCATS), 2021).

The structures appear in SMILES notation. Activity calls are given as the source filed them. A call without a number means that no potency is given here. The call rests on the fitted dose curve; in most records, active means well fitted activation curve with a large enough effect; inconclusive means small, poorly fitted or top-dose-only effect; inactive means no such curve, though single readings can be large or run the other way.

The assay in a line: Confirmatory qHTS for Identification of Small Molecule Activators of Huntingtin-Antisense Promoter Activity. The settings on record: HEK293 HTT-AS promoter firefly luciferase reporter, 24 h; series mostly up to 57.5 µM. The method, boiled down:
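Activity normalized between vehicle control (0%) and zero RLU (-100%) from firefly luminescence (Dual-Glo). Compounds, up to 57.5 uM final, incubated 24 h at 37C on HEK293 reporter cells plated 24 h earlier.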
For orientation: Quantitative high-throughput screening tests each substance at several concentrations.
As for `Cc1c(Cl)ccc2sc(N3CCN(C(=O)CCS(=O)(=O)c4ccc(F)cc4)CC3)nc12`, the Potency result was “inactive”.

Consider `CCCCOc1ccc(CNC(=O)c2ccc(NC(=O)N3CCSc4ncccc43)cc2)cc1`, for which the Potency entry was “inactive”.

Take `Cc1ccc(CSC2=Nc3ccccc3C3=NC(CC(=O)NC4CCCCC4)C(=O)N23)cc1` (centres undefined): the Potency result was “inactive”.

In the case of `O=C(NCc1ccccc1)C(=O)NCC(c1ccco1)S(=O)(=O)c1ccc(Cl)cc1` (centres undefined), the Potency result was “inactive”.

In the case of `CCNc1nc2c(c(=O)n(C)c(=O)n2C)n1Cc1ccc(F)cc1`, the Potency entry is “inactive”.

In the case of `CCc1c(C)nc2nncn2c1Nc1ccc(C(C)C)cc1`, the Potency result is “inactive”.

For `COc1ccc2oc(=O)c(C(=O)NCCc3c(C)[nH]c4ccc(C)cc34)cc2c1`, the Potency entry is “inactive”.

Consider `Cc1ccc(C)c(N2CCN(S(=O)(=O)c3cc(C(=O)Nc4ccccc4C(F)(F)F)ccc3F)CC2)c1`, for which the Potency entry was “inactive”.

`CCS(=O)(=O)c1oc(-c2ccc(F)cc2)nc1S(=O)(=O)c1ccc(Br)cc1`: the Potency result is “inactive”.

With `O=C(NCc1ccc(Cl)cc1)C1CCN(S(=O)(=O)c2ccc3c(c2)CCCN3C(=O)C2CCC2)CC1`, the Potency result was “inactive”.

For the compound `COc1ccc(-n2ccnc2SCC(=O)Nc2cccc(OC)c2)cc1`, the Potency result is “inactive”.

Consider `CCc1ccc(OC(C)C(=O)N2CCC(c3nc4ccccc4s3)CC2)cc1` (centres undefined), for which the Potency result is “inactive”.

`CC(C)c1ccc(CNC(=O)c2ccc(N3CCCC3)c(NC(=O)NCc3ccc(F)cc3)c2)cc1`: the Potency result was “inactive”.

`O=C(c1ccc2c(c1)CCN2S(=O)(=O)c1ccc(Cl)cc1)N1CCN(c2ccccc2F)CC1`: the Potency result was “inactive”.

With `CCOc1ccc(-c2cc(C)n3nc(C(=O)Nc4ccc(C)c(C)c4)cc3n2)cc1`, the Potency entry was “inactive”.

With `Cc1ccc(C)c(N2CCN(C(=O)CCS(=O)(=O)c3ccc4c(c3)CC(=O)N4C)CC2)c1`, the Potency entry is “inactive”.

For the compound `Cc1ccc(C)c(NC(=O)CSc2nnc(-c3cc4occc4n3C)n2-c2ccccc2C)c1`, the Potency result was “inactive”.

Consider `Cn1c(CN2CCCCC2)nc2cc(NC(=O)c3ccc(Cl)cc3)ccc21`, for which the Potency result was “inactive”.

Take `O=C(CSc1nccn1Cc1ccco1)Nc1cc(C(F)(F)F)ccc1Cl`: the Potency result is “inactive”.

Regarding `COc1ccc(S(=O)(=O)c2cc3cc(C(C)(C)C)cc(O)c3oc2=O)cc1`, the Potency result was “inactive”.

Take `CCOc1ccc(CCNC(=O)c2cc3c(-c4cccc(OC)c4)nn(C)c3s2)cc1OCC`: the Potency entry is “inactive”.

Consider `O=C(Nc1nnc(S(=O)(=O)N2CCc3ccccc32)s1)c1cccc(Cl)c1`, for which the Potency result was “inactive”.

In the case of `CCc1ccc(CNC(=O)Cn2ccc3cc(S(=O)(=O)N4CCCCCC4)ccc32)cc1`, the Potency entry is “inactive”.

With `Cc1ccc(Cn2c(=O)c3ccccc3n3c(-c4cccc(O)c4)nnc23)cc1`, the Potency entry was “inactive”.

Consider `COc1ccc(-n2c(-c3ccco3)nc3c(cnn3-c3ccc(Cl)cc3)c2=O)cc1`, for which the Potency entry was “inactive”.

In the case of `Cc1cc(Nc2cccc(C(F)(F)F)c2)nc2ccc(NC(=O)c3cccnc3)cc12`, the Potency result is “inactive”.

For `COc1cc(C[C@@H](CO)[C@H](CO)Cc2ccc(O)c(OC)c2)ccc1O`, the Potency entry is “inactive”.

For the compound `Cc1cc(N2CCC(C)CC2)nc2ccc(NC(=O)CCC(=O)N3CCN(c4cccc(C(F)(F)F)c4)CC3)cc12`, the Potency entry is “inactive”.

As for `COc1ccc(OC(C)C(=O)NCc2nc(-c3ccc(Cl)cc3)no2)cc1` (centres undefined), the Potency result is “inactive”.

Regarding `CCCCN1CC(c2nc3ccccc3n2CCCCOc2ccc(C)c(C)c2)CC1=O` (centres undefined), the Potency result was “inactive”.

For the compound `CCCCN(CC)C(=O)C1CCC(CNS(=O)(=O)c2cccc3nsnc23)CC1` (centres undefined), the Potency result is “inactive”.

For the compound `O=C(NCc1cccnc1)C(=O)NCC(c1cccnc1)N1CCN(c2ccccc2F)CC1` (centres undefined), the Potency result was “inactive”.

Consider `Cc1cccc(NC(=O)c2c(NC(=O)C(F)(F)F)sc3c2CCCCC3)c1`, for which the Potency entry was “inactive”.

Take `CC(C)c1ccc(Cc2cnc(NC(=O)c3ccc4c(c3)CC(c3ccccc3)OC4=O)s2)cc1` (centres undefined): the Potency result was “inactive”.

For `COc1cc(NC(=O)NC(C)c2c(-n3cccc3)sc3c2CCCC3)cc(OC)c1OC` (centres undefined), the Potency entry is “inactive”.

For `CCOc1ccc(CNC(=O)c2ccc(Sc3ccc(Cl)cc3)c(NC(C)=O)c2)cc1OC`, the Potency result was “inactive”.

Regarding `Cc1cc(C)c(/C=C/c2onc(C)c2S(=O)(=O)N2CCC(C(=O)NCc3ccco3)CC2)c(C)c1`, the Potency result is “inactive”.

On to `O=C(NCC1CCN(Cc2ccccc2F)CC1)Nc1ccc(F)c(Cl)c1`, for which the Potency entry was “inactive”.

In the case of `COc1cccc(NC(=O)c2oc3ccc(S(=O)(=O)N4CCCCCC4)cc3c2C)c1`, the Potency result was “inactive”.
